# Reference: PubChem BioAssay (Tox21)
# Inconclusive results are not listed. Values without a mark were called inactive. The call rests on the fitted dose curve; in most records, active means well fitted inhibition curve with a large enough effect in the repeat runs; inconclusive means weak or mixed curves; inactive means flat fitted curve, though single readings scatter.
# Biological target: Luciferin 4-monooxygenase (Photinus pyralis) (UniProt P08659)
# Assay: qHTS assay to identify small molecule inhibitors of firefly luciferase (AID 1224835); further: nearly all actives have a fitted effect of over 25% in size
# Conditions: purified P. pyralis luciferase, luminescence inhibition; series mostly up to 115 µM; activity change, negative = inhibition: at the top concentration
# Method in brief: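 Quantitative HTS format; KM concentrations of both substrates. Purified P. pyralis FLuc activity quantified from luminescence images.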
# On the % scale 0 is the no-effect control and ±100 the full control effect.
# Luciferin 4-monooxygenase (Photinus pyralis), sequence (P08659 whole entry, looked up): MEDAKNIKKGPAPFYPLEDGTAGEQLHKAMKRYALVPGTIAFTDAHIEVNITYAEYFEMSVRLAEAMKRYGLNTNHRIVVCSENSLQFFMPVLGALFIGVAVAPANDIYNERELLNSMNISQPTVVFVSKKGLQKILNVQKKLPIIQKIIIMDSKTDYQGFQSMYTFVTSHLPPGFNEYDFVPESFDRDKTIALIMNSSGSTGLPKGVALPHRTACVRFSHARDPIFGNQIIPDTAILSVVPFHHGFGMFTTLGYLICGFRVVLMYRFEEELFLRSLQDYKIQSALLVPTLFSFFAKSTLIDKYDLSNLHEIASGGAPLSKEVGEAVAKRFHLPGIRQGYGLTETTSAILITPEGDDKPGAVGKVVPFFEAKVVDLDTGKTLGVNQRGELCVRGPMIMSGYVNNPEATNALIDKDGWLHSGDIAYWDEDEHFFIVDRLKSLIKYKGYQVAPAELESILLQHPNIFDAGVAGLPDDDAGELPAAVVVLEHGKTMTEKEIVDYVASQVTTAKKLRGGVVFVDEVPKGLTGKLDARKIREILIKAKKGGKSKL
row,Structure (SMILES),"activity change, negative = inhibition"
1,CC(CC(=O)O)CC(C)(C)C (configuration not stated),-0.0034%
2,Nc1ccc(/C=C/c2ccc(N)cc2S(=O)(=O)O)c(S(=O)(=O)O)c1,0.257% [at 0.435 µM]
3,COc1ccc(NS(=O)(=O)c2ccc(N)cc2)nn1,0.335% [at 52.9 µM]
4,CCCCCCCCCCCCC1CO1 (configuration not stated),-4.67%
5,CC(C)C(=O)c1ccccc1,4.2%
6,CCCCCCCCCCC,3.24%
7,CC(Cl)COP(=O)(OCC(C)Cl)OCC(C)Cl (configuration not stated),1.21%
8,CN(C)CCOCCN(C)CCO,3.55%
9,CC(C)(CO)[C@@H](O)C(=O)NCCCO,1.68% [at 52.9 µM]
10,CC(=O)OC(C)c1ccccc1 (configuration not stated),3.36%
11,C=CCOCC(CO)(COCC=C)COCC=C,-0.454% [at 52.9 µM]
12,Cc1ncc([N+](=O)[O-])n1CC(O)CCl (configuration not stated),-1.25% [at 52.9 µM]
13,CCCCC(CC)COC(=O)c1ccccc1 (configuration not stated),-6.75%
14,CCN(CCO)c1cccc(C)c1,-0.646%
15,CN=C(NC#N)NCCSCc1csc(N=C(N)N)n1,0.442% [at 52.9 µM]
16,CC1CCC(C(C)(C)S)C(=O)C1 (configuration not stated),3.39%
17,O=CN1CCOCC1,1.03%
18,Cc1c(C(C)C)c(=O)n(-c2ccccc2)n1C,-1.34% [at 52.9 µM]
19,CCCCCCCCCCCCCCCCCCN(C)C,-1.79% [at 52.9 µM]

row,Structure (SMILES),"activity change, negative = inhibition"
1,O=C(O)CCNC(=O)c1ccccc1,4.53% [at 52.9 µM]
2,COc1ccc(OC)c(NC(=O)CC(C)=O)c1,1.07%
3,CCN(CCC#N)c1ccccc1,0.977%
4,O=C(CN1CCN(Cc2ccc3c(c2)OCO3)CC1)N1c2ccccc2Sc2ccccc21,2.36% [at 52.9 µM]
5,O=C(O)c1ccccc1C(=O)Nc1ccc(S(=O)(=O)Nc2nccs2)cc1,-2.9% [at 52.9 µM]
6,O=c1[nH]c(=O)c2ccccc2o1,-3.29% [at 52.9 µM]
7,CCC1COC(=O)O1 (configuration not stated),11.3%
8,C=CCOc1cc(Cl)ccc1C(=O)NCCN(CC)CC,3.37% [at 52.9 µM]
9,Cc1cccc(NC(=S)N(C)C)c1,-2.07%
10,O=C(COCCOCCOCC(=O)Nc1c(I)cc(I)c(C(=O)O)c1I)Nc1c(I)cc(I)c(C(=O)O)c1I,1.47% [at 52.9 µM]
11,C=CCOc1c(Br)cc(Br)cc1Br,2.04%
12,NC(=O)NC(=O)Cc1ccccc1,-1.08% [at 52.9 µM]
13,FC(F)(F)/C(=N\OCC1OCCO1)c1ccc(Cl)cc1,3.05%
14,CCOc1ccc(NC(=O)OC(C)C)cc1OCC,-0.683%
15,CC(=O)/C=C/c1ccco1,0.7%
16,CCC(=O)OCCC(C)CCC=C(C)C (configuration not stated),0.966%
17,CCCCCCCCC(=O)OCC,-0.333%
18,CCCCCCCCCCCCCCCCI,0.965% [at 23.6 µM]
